GLS inh = inhibitors of human glutaminase (GLS). O94925. GLS enzymatic activity, qHTS titration. Potency, µM (doses to about 45.5 µM), inactives show at the top dose activity change, negative = inhibition, usual class: inhibitors. 0.21% of 410,000 active; further: on the % scale 0 is the no-effect control and ±100 the full control effect
Target sequence (O94925 whole entry, looked up): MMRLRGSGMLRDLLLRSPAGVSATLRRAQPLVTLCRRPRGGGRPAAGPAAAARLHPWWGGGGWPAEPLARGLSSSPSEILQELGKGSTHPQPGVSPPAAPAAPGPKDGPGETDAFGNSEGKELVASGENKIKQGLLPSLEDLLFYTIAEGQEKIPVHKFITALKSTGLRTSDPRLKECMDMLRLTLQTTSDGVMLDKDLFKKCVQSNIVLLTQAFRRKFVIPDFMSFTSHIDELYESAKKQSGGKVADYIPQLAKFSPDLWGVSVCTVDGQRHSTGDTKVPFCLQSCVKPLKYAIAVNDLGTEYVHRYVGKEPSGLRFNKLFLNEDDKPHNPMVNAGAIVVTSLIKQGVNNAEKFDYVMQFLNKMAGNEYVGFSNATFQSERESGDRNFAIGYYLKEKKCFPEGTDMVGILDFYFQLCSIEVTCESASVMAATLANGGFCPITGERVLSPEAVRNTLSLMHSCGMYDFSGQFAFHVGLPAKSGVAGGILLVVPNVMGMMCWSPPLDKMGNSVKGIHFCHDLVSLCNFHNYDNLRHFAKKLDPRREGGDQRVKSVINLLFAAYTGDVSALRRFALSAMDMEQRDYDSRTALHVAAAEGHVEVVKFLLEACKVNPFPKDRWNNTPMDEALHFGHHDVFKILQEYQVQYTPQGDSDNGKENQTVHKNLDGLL
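Assay buffer: 45 mM KH2PO4 pH 8.2, 0.02% Tween-20. hKGA acts on L-glutamine (1 mM solution added); product glutamate is reported by an oxidase/peroxidase Amplex Red coupling, with fluorescence taken at baseline and 30 min.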
JMJD2A Tudor inh = blocks the human JMJD2A Tudor domain; O75164; AlphaScreen JMJD2A-Tudor / H3K4me3 peptide binding; Potency, µM (highest dose often 114 µM), without a hit: at the highest dose activity change, negative = inhibition, usual class: inhibitors; 4.4% of 390,000 active; AID 504339; further: on the % scale 0 is the no-effect control and ±100 the full control effect; nearly all actives have a fitted effect of over 50% in size
HP1b binding inh = HP1-beta chromodomain-methylated histone interaction inhibition; P83916; AlphaScreen HP1-beta / biotin-H3K9me3 peptide binding; Potency, µM (titrated, usually from 114 µM), for the others: at the top dose activity change, negative = inhibition, hits mostly inhibitors; 0.56% of 390,000 active; AID 540317; further: nearly all actives have a fitted effect of over 70% in size
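Compound inhibition of the preformed complex between 50 nM HP1-beta and 50 nM biotinylated H3K9me3 peptide was read by AlphaScreen. Buffer was PBS pH 7.4 with 0.01% Tween-20. Incubations ran 30 min at room temperature, with 10 ug/mL donor/acceptor beads.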
BAZ2B block = inhibitors of human BAZ2B bromodomain | Q9UIF8 | AlphaScreen BAZ2B-H3K14Ac peptide displacement | Potency, µM (titrated, usually from 114 µM), inactives show at the top dose activity change, negative = inhibition, usual class: inhibitors | 4.4% of 360,000 active | AID 504333; further: on the % scale 0 is the no-effect control and ±100 the full control effect; nearly all actives have a fitted effect of over 60% in size
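AlphaScreen displacement: compounds (up to 110uM) incubated 30 min at room temperature with a preformed 50 nM BAZ2B/50 nM biotinylated H3K14Ac peptide complex in PBS pH 7.4 with Tween-20. Donor and acceptor beads at 10 ug/mL final added, 20 min light-protected before reading.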
G9a inh = inhibitors of human histone lysine methyltransferase G9a; AID 504332; Q96KQ7; Potency, µM (titrated, usually from 102 µM), for inactives: at the highest dose activity, negative = inhibition, most hits filed as inhibitors; 8.8% of 350,000 active; G9a H3K9 monomethylation, AlphaScreen, 2 h; further: on the % scale 0 is the no-effect control and ±100 the full control effect; nearly all actives have a fitted effect of over 75% in size
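Readings reflect AlphaScreen signal from monomethyl-H3K9 antibody detection. HMT at 20 nM; substrate b-H3K9 500 nM; cofactor SAM 20 uM; 2 h RT reaction; compounds tested as titrations in qHTS with 15 min preincubation.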
* marks the source's active call; other numbers are inactive results; ? = inconclusive; · = no result given; [ ] = remark or other dose. This is a sample that favours compounds with a hit; in the whole collection about 10% have one here. The call rests on the fitted dose curve; in most records, active means well fitted curve in the direction sought with a large enough effect; inconclusive means small, poorly fitted or top-dose-only effect, or another doubt; inactive means no such curve, though single readings can be large; an effect the other way counts as inactive or inconclusive. Potency means the concentration at half of the fitted maximal effect.

SMILES	GLS inh	JMJD2A Tudor inh	HP1b binding inh	BAZ2B block	G9a inh
COc1ccc(N2C(=O)CC(NC3CCCCNC3=O)C2=O)cc1 (centres undefined)	-2%	18%[57.1 µM]	55%	2%	11µM*
CC(=O)c1cc(O)c2ccccc2c1O	6%	56µM*	?	45µM*	3.2µM*
C=C1c2cccc(C(F)(F)F)c2O[C@H](C(=O)OCC)[C@H]1OC	3%	-13%	56%	·	·
COC1=C(Nc2ccc(C)cc2)C(=O)c2ccccc2C1=O	-2%	10µM*	16µM*	7.9µM*	8.9µM*
COc1cccc(C2C=C(Nc3ccccc3)C(=O)N2c2ccccc2)c1 (centres undefined)	-4%	-18%	27%	11%	45µM*
CCOC(=O)c1cnc2ccc(OC)cc2c1Nc1ccc(N2CCN(C)CC2)cc1	13µM*	32µM*	-32%[57 µM]	35µM*	35µM*
Cc1ccc(Nc2nc(C3CC3)cs2)cc1	·	·	·	-5%	40µM*
COc1cc(C=C(c2nc3ccccc3s2)c2nc3ccccc3s2)cc(OC)c1O	-1%	56µM*	?	22µM*	6.3µM*
CN1CCN(C(c2ccc(F)cc2)c2ccc3cccnc3c2O)CC1 (centres undefined)	-8%	9%	47%	·	·
Cc1ccc(N2NC(=O)/C(=C/c3ccc(-c4ccc(Cl)c(C(=O)O)c4)o3)C2=O)cc1C	?	-24%	-3%	?	?
COc1ccc(-c2cn3nc(N4CCC(C(=O)NCc5ccccc5F)CC4)sc3n2)cc1	2%	-10%	15%	3%	-5%[59 µM]
CN(C)CCc1cc2c(c3c1ccc1ccccc13)OCO2	9%	-54%	?	?	40µM*
CCc1ccccc1N(c1nc(-c2ccc(OC)c(OC)c2)no1)c1nc(-c2ccc(OC)c(OC)c2)no1	2%	-12%	22%	-11%	-3%[59 µM]
CC(/C=C/c1ccc(N(C)C)cc1)=N/N=C1/NC(=O)CC(C(=O)Nc2ccc(Cl)cc2)S1 (centres undefined)	0%	?	-17%	?	32µM*
COc1ccc(NC(=O)c2ccc(-c3ccc(-c4noc(C)n4)cc3C)cc2)cc1OCCN(C)C	·	·	·	·	16µM*
COc1ccc(-c2noc(CSc3nnc(-c4ccc(Cl)cc4)n3C)n2)cc1OC	-9%	-24%	34%	-16%	-14%[59 µM]
O=C1c2ccccc2C(=O)N1c1cccc(Cl)c1	·	-13%	·	·	·
COc1ccccc1NC(=O)CSc1nnc(-c2ccccn2)n1Cc1ccco1	-12%	56µM*	-15%	?	?
O=C(c1ccc(Cl)c(S(=O)(=O)NCc2cccnc2)c1)N1CCCC1	3%	1%	30%	4%	14%[2.33 µM]
CCOC(=O)Cc1csc(NC(=O)c2ccc(C)c(S(=O)(=O)N3CCOCC3)c2)n1	0%	-13%	27%	-1%	-16%[59 µM]
Cc1ccc2cc(C=C(C#N)C#N)c(N3CCCCC3)nc2c1	36%	?	?	?	45µM*
COc1cccc(-c2nc(S(=O)(=O)c3ccc(Cl)cc3)c(NCc3ccccc3)o2)c1	4%	-25%	-2%	-27%	-34%[59 µM]
CCOC(=O)Cc1csc(NC(=O)CCCCCN2C(=O)c3ccccc3C2=O)n1	-7%	-3%	3%	-36%	-39%[59 µM]
Cc1ccc(NS(=O)(=O)c2ccc3ccccc3c2)cc1C	·	-14%	·	·	·
CCCCOc1ccc(C(=O)Nc2cccc(-c3nc4cccnc4s3)c2)cc1	-17%	-12%	6%	-2%	-22%[59 µM]
SMILES	GLS inh	JMJD2A Tudor inh	HP1b binding inh	BAZ2B block	G9a inh
COC(=O)/C(=N/Nc1ccccc1C)N1CCCc2ccccc21	30%	-16%	12%	-12%	35µM*
Cc1cc(C)cc(NC(=O)CSc2nc(N)c(NC(=O)c3cccs3)c(=O)[nH]2)c1	20%	-15%	15%	-8%	11µM*
O=C(Nc1nccs1)c1cnc2sccn2c1=O	-1%	·	·	·	·
C#CCOCCOCCOCCNc1nc(N2CCN(C(=O)[C@H](Cc3cc4ccccc4[nH]3)n3cc([C@@H](N)C(C)CC)nn3)CC2)nc(N2CCN(C(=O)[C@H](Cc3cc4ccccc4[nH]3)n3cc([C@@H](N)Cc4ccc(O)cc4)nn3)CC2)n1 (some centres undefined)	·	·	·	11µM*	-7%[12.7 µM]
CCN1C(=O)c2ccccc2C1Nc1cccc(OCCN2CCCCC2)c1 (centres undefined)	19%	·	·	·	·
CCOc1ccc(OCC)c(NC(=O)Cn2nc(CC)n3c(cc4sccc43)c2=O)c1	-3%	-15%	11%	-4%	-24%[59 µM]
Cc1cccc(C(=O)NCC(=O)N(C)CC(=O)Nc2ccc(N3CCOCC3)cc2)c1	-4%	1%	24%	-16%	?
O=C1NN(c2ccc(Cl)c(Cl)c2)C(=O)/C1=C/c1ccc(-c2ccccc2C(=O)O)o1	13µM*	?	?	40µM*	40µM*
CCOC(=O)c1sc2ccccc2c1S(=O)(=O)Nc1ccc(CC)cc1	1%	-11%	65%	35%	?
N#CCCN(Cc1cccnc1)S(=O)(=O)c1ccc(S(=O)(=O)N2CCCCCC2)cc1	3%	-6%	16%	8%	-11%[59 µM]
CCc1ccc(C(O)c2ncc(-c3ccc(C)cc3)[nH]2)cc1 (centres undefined)	0%	·	·	·	·
COc1ccc(N2C(=O)CC(NCC#N)C2=O)cc1 (centres undefined)	-6%	-15%	45%	6%	28µM*
CCCC(=O)N/N=C1\CS(=O)(=O)N(C)c2ccsc21	0%	-9%	4%	-39%	-14%
COc1ccccc1Cn1c(=S)[nH]c2ccc(Br)cc2c1=O	0%	-20%	33%	2%	15%
CCc1cc(CNC(=O)CC2C(=O)NCCN2Cc2cccc(OC)c2)on1 (centres undefined)	2%	-2%	33%	-14%	56µM*
C=C(C)CSC1=C(C#N)C(c2ccccc2Cl)CC(=O)N1 (centres undefined)	1%	?	?	5%	45µM*
COc1ccccc1NC(=O)N(C1CCCC1)C1CCN(C(C)=O)CC1	1%	-5%	24%	9%	40µM*
COc1ccc(Nc2nc(N)c3cc(OC)c(OC)cc3n2)cc1	7%	?	-1%	?	?
Cn1c(=O)c2[nH]c(SCCN3CCCCC3)nc2n(C)c1=S	6%	-21%	5%[57 µM]	·	·
CN(C)c1ccc(C2CC(c3c(O)n(C4CCCCC4)c(=O)[nH]c3=O)=Nc3ccccc3S2)cc1 (centres undefined)	-1%	-10%	13%	3%	-9%[59 µM]
COc1ccccc1CNS(=O)(=O)CCNC1CCCCC1	-3%	-14%	50%	·	·
Cc1ccccc1-c1nc(CS(=O)CC(=O)NCc2ccccc2)c(C)o1 (centres undefined)	2%	-29%	19%	-16%	50µM*
OCc1cc2c(cn1)[nH]c1ccccc12	·	·	·	·	37%[59 µM]
O=C(Nc1nnc(C2CC2)o1)c1ccc(S(=O)(=O)N2CCCc3ccccc32)cc1	1%	-23%	45%	50µM*	-12%

Screening results (PubChem BioAssay)
